Data taken from PubChem BioAssay.
For some of these results: Potency and affinity values are given separately. Inconclusive results are not listed. Some of the results follow. The source made the active and inactive calls. Unless noted, no rule for the calls is given here.

Columns and labels:
[1] = RMG-1 ovarian cancer cell viability loss – cherry-pick, dose response (AID 687029;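 active = signal drop whose fitted half-maximal concentration is at most twice the top valid dose, in every test run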;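 also: cells exposed to compound for 96 hours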)
[2] = IOSE-T80 viability loss, PAX8-independent line – cell-based, cherry-pick, selectivity assay for PAX8 inhibitor project, dose response (AID 687032;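 active = fitted half-maximal concentration for viability loss no higher than twice the top valid dose, in every repeat run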;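 also: cells exposed to compound for 96 h before reading; 0% = neutral control wells and -100% = 2 µM mitoxantrone kill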)
[3] = IGROV1 cell killing – plate reader, dry powder samples, PAX8 inhibitor project, dose response (AID 743043);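 also: more negative means fewer viable cells or more cytotoxicity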
[4] = toxicity toward immortalized ovarian surface epithelium – cell-based, plate reader, dry powder samples, cytotoxicity control for PAX8 inhibitor project, dose response (AID 743045);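 also: 0% = neutral control median and -100% = positive control median; more negative values mean more cell killing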
[5] = A2780 cell killing – plate reader, dry powder samples, cytotoxicity control, dose response (AID 743046);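 also: 0% = neutral control wells and -100% = cytotoxic reference compound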
[6] = OVCAR8 cell viability loss – plate reader, dry powder samples, PAX8 project, dose response (AID 743197)
[7] = general cell-killing toxicity readout – plate reader, dry powder samples, cytotoxicity control for PAX8 inhibitor project, dose response (AID 743021)
[8] = A549 cell cytotoxicity, dose response, cytotoxicity control, plate reader, cherry-pick, antagonist series (AID 743412);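 also: 0% = neutral control wells and -100% = positive control wells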
[9] = toxicity toward HepG2 liver cells – cell-based, plate reader, cherry-pick, antagonist series, cytotoxicity control, dose response (AID 743416);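 also: 0% = neutral control wells and -100% = positive control wells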
[10] = OVCAR-3 cell viability loss – plate reader, dry powder samples, PAX8 inhibitor project, dose response (AID 743044); conditions: max activity: at 35 µM, hits give low values unless noted
[11] = small-molecule DNA binding by polarization – biochemical, fluorescence polarization, cherry-pick, counter-screen for EWS/Fli inhibitor project, dose response (AID 720586;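 active = fitted curve reaches a 35% signal fall AC35 below twice the sample's top valid tested dose, actives reach about 48 µM in these data; inactive = the rest, including activity in the rising direction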;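 also: 0% = neutral control median and -100% = 10 µM mitoxantrone control median; lower polarization ratio signals compound binding to DNA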)
[12] = CMV-driven luciferase expression suppression in HEK293 – cell-based, luminescence, dry powder, counter-screen for Pax8 inhibitor project, dose response (AID 743020;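 active = signal-lowering compounds whose fitted half-maximal concentration is at or below twice the top tested dose in every run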;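 also: HEK293 cells stably expressing the CMV luciferase reporter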)

COc1ccc(NC(=O)N2CCCCN3[C@H](C2)[C@@H](c2ccc(C#Cc4ccccc4)cc2)[C@@H]3CO)cc1
inactive: outcome [1] | outcome [2] | outcome [3] | outcome [4] | outcome [5]

COc1cccc(C#Cc2ccc([C@H]3[C@@H](CO)N(C(=O)C4CCCCC4)[C@H]3C#N)cc2)c1
inactive: outcome [1] | outcome [2] | outcome [3] | outcome [4] | outcome [6]

COc1ccc(CN(C)C[C@@H]2OCCCC[C@H](C)Oc3ccc(NC(=O)Nc4ccc(C(F)(F)F)cc4)cc3C(=O)N([C@@H](C)CO)C[C@H]2C)cc1
inactive: outcome [1] | outcome [2] | outcome [3] | outcome [4]

O=C(Nc1cccc(C(=O)O)c1)Nc1ccc2c(c1)OCO2
inactive: outcome [1] | outcome [2] | outcome [7] | outcome [8] | outcome [9]

Nc1ccc(-c2nc3ccc(C(=O)O)cc3s2)cc1
inactive: outcome [1] | outcome [2] | outcome [8] | outcome [9]

CCCC#Cc1ccc([C@H]2[C@@H](C#N)N(C(=O)C3CCCCC3)[C@H]2CO)cc1
inactive: outcome [1] | outcome [2] | outcome [3] | outcome [4]

COc1ccc(NC(=O)Nc2ccc3c(c2)C(=O)N([C@H](C)CO)C[C@H](C)[C@H](CN(C)Cc2ccc(C(F)(F)F)cc2)OCCCC[C@H](C)O3)cc1
inactive: outcome [1] | outcome [2] | outcome [4] | outcome [5]

C[C@H](CO)N1C[C@H](C)[C@H](CN(C)Cc2ccc3c(c2)OCO3)OCCCC[C@H](C)Oc2ccc(NC(=O)Nc3ccc(C(F)(F)F)cc3)cc2C1=O
inactive: outcome [1] | outcome [2] | outcome [3] | max activity [10] -20.3% [at 0.26 µM, hits give low values] | outcome [4] | outcome [5] | outcome [6]

Cn1cnc(S(=O)(=O)N2C[C@@H]3N[C@H](C2)C3c2ccc(-c3ccccc3F)cc2)c1 (stereo partly specified)
inactive: outcome [1] | outcome [2] | outcome [7] | outcome [5]

O=C(C[C@H]1C[C@@H]2c3cc(NS(=O)(=O)c4ccc(F)cc4)ccc3O[C@@H]2[C@@H](CO)O1)N1CCc2ccccc2C1
inactive: outcome [1] | outcome [2] | outcome [3] | outcome [4] | outcome [5]

N#C[C@@H]1[C@@H](c2ccc(C#Cc3ccccc3F)cc2)[C@H](CO)N1C(=O)C1CCCCC1
inactive: outcome [1] | outcome [2] | outcome [7] | outcome [5]

CCCCCCCCn1c2c(c(=N)c3c1CCC3)CCCC2
inactive: outcome [1] | AC35 [11] | outcome [12] | outcome [7]

C[C@@H]1CN([C@H](C)CO)C(=O)c2cc(NS(=O)(=O)c3ccccc3)ccc2O[C@@H](C)CCCCO[C@H]1CN(C)Cc1ccc(C(F)(F)F)cc1
inactive: outcome [1] | outcome [2] | outcome [7] | outcome [5]

C[C@@H]1CCCCO[C@@H](CN(C)S(=O)(=O)c2ccccc2)[C@H](C)CN([C@H](C)CO)C(=O)c2cc(NC(=O)Nc3ccc(C(F)(F)F)cc3)ccc2O1
inactive: outcome [1] | outcome [2] | outcome [4] | outcome [5] | outcome [6]

C[C@H](CO)N1C[C@H](C)[C@@H](CN(C)Cc2ccc(C(F)(F)F)cc2)OCCCC[C@H](C)Oc2ccc(NS(=O)(=O)c3ccc(F)cc3)cc2C1=O
inactive: outcome [1] | outcome [2] | outcome [4] | outcome [6]

C[C@@H]1CN([C@@H](C)CO)C(=O)Cc2cc(NC(=O)Cc3ccccc3)ccc2O[C@H]1CN(C)Cc1ccc(-c2ccccc2)cc1
inactive: outcome [1] | outcome [2] | outcome [3] | max activity [10] -33% | outcome [4] | outcome [5] | outcome [6]

COc1cccc(C#Cc2ccc([C@H]3[C@@H](CO)N(C(=O)c4ccccn4)[C@H]3C#N)cc2)c1
inactive: outcome [1] | outcome [2] | outcome [4] | outcome [5]

C[C@@H]1CN([C@@H](C)CO)S(=O)(=O)c2ccc(C#Cc3ccccc3F)cc2O[C@H]1CN(C)C(=O)Cc1ccccc1
inactive: outcome [1] | outcome [2] | outcome [3] | outcome [4] | outcome [5]

C[C@H](CO)N1C[C@H](C)[C@@H](CN(C)Cc2ccc(C(F)(F)F)cc2)Oc2ccc(NS(=O)(=O)c3ccc(Cl)cc3)cc2CC1=O
inactive: outcome [1] | outcome [2] | outcome [4] | outcome [5]

COc1ccc(S(=O)(=O)Nc2ccc3c(c2)C(=O)N([C@H](C)CO)C[C@H](C)[C@@H](CN(C)S(=O)(=O)c2ccc(Cl)cc2)OCCCC[C@H](C)O3)cc1
inactive: outcome [1] | outcome [2] | outcome [4]

COc1ccccc1C#Cc1ccc([C@H]2[C@H](C#N)N(C(=O)C3CCC3)[C@H]2CO)cc1
inactive: outcome [1] | outcome [2] | outcome [3] | outcome [5]

Cn1nnnc1Sc1ncnc2scc(-c3cccc(Br)c3)c12
inactive: outcome [1] | outcome [2] | outcome [7] | outcome [9]

N#C[C@H]1[C@H](c2ccc(C#Cc3ccccc3F)cc2)[C@H](CO)N1C(=O)C1CCC1
inactive: outcome [1] | outcome [2] | outcome [3] | outcome [4] | outcome [5] | outcome [6]

COc1ccc(S(=O)(=O)N(C)C[C@@H]2Oc3ccc(NC(=O)Nc4ccc(C(F)(F)F)cc4)cc3CC(=O)N([C@H](C)CO)C[C@@H]2C)cc1
inactive: outcome [1] | outcome [2] | outcome [7] | activity change, negative = cytotoxicity [5] -15.3% [at 8 µM]

O=C1CN(S(=O)(=O)Cc2ccccc2)C[C@H]2[C@H](c3ccc(C#Cc4ccc(F)cc4)cc3)[C@H](CO)N12
inactive: outcome [1] | outcome [2] | outcome [3] | outcome [4] | outcome [5] | outcome [6]

CCn1c2ccccc2c2cc(NC(=O)c3cc(OC)cc(OC)c3)ccc21
inactive: outcome [1] | outcome [12] | outcome [7]

Cn1nnnc1Sc1ncnc2scc(-c3ccc(Br)cc3)c12
inactive: outcome [1] | outcome [12] | outcome [7]

CCCCn1c(N)c(N(CCC(C)C)C(=O)COC(=O)c2ccc([N+](=O)[O-])s2)c(=O)[nH]c1=O
inactive: outcome [1] | outcome [12] | outcome [7]

CC(C1CC1)N(Cc1ccccc1)C(=S)Nc1cccc(C(F)(F)F)c1 (stereo unspecified)
inactive: outcome [1] | outcome [12] | outcome [7]

CC(=O)Nc1ccc(NC(=O)c2nc(S(=O)(=O)Cc3ccccc3)ncc2Cl)cc1
inactive: outcome [1] | outcome [12] | outcome [7]

CCN(CC)S(=O)(=O)c1cc(OC)ccc1N=Nc1ccc(O)c2ncccc12
inactive: outcome [1] | outcome [12] | outcome [7]

Cc1ccc(C(=O)c2cc([N+](=O)[O-])ccc2N2CCCCC2)c(C)c1
inactive: outcome [1] | outcome [12] | outcome [7]

CCOc1ccc2c(c1)C(C)=CC(C)(C)N2S(=O)(=O)c1ccc(NC(C)=O)cc1
inactive: outcome [1] | outcome [12] | outcome [7]

CCCCCCCn1c2c(c(=N)c3c1CCC3)CCCC2
inactive: outcome [1] | outcome [12] | outcome [7]

Cc1ccc(NC(=O)/C=C/c2ccc([N+](=O)[O-])s2)c(C)c1
inactive: outcome [1] | outcome [12] | outcome [7]

O=C(c1ccco1)N1N=C(c2ccc(Br)cc2)CC1(O)C(F)(F)F (stereo unspecified)
inactive: outcome [1] | outcome [12] | outcome [7]

CCOc1ccc(C(=O)C(CN2CCOCC2)c2ccccc2)cc1 (stereo unspecified)
inactive: outcome [1] | outcome [12] | outcome [7]

O=C(Nc1cc(S(=O)(=O)N2CCCCC2)ccc1Cl)c1ccccc1NS(=O)(=O)c1ccc(F)cc1
inactive: outcome [1] | outcome [12] | outcome [7]

S=C1SCN(Cc2cccnc2)CN1Cc1cccnc1
inactive: outcome [1] | outcome [12] | outcome [7]

O=c1cc(C(Cl)(Cl)Cl)oc2c1ccc1ccccc12
inactive: outcome [1] | outcome [12] | outcome [7]

CC1=CC(=O)C(C(C)C)=C/C1=N/OS(=O)(=O)c1ccccc1
inactive: outcome [1] | outcome [12] | outcome [7]

CSc1nc(-c2ccccc2)nc(C(Cl)Cl)n1
inactive: outcome [1] | outcome [12] | outcome [7]
